The record followed here is ChEMBL document CHEMBL3988442, “University of Dundee, Small-Polar-MMV Screening Library” (2021).

About 300 (0.45%) of roughly 67,000 compounds showed an effect of 50% or more. The list comes from a sample in which strong results are over-represented; it also holds similar structures and randomly drawn compounds.

For this assay, the target named is Polyketide synthase Pks13 (Mycobacterium tuberculosis (strain ATCC 25618 / H37Rv)) (UniProt I6X8D2). The assay can be described thus: Mycobacterium tuberculosis Polyketide synthase 13 Thioesterase (PKS13). The settings on record: 30 µM. Also noted: scale not given: in the data most compounds retested in dose-response had high values. Format: functional.
Sequence of Polyketide synthase Pks13 (Mycobacterium tuberculosis (strain ATCC 25618 / H37Rv)) (I6X8D2 whole entry): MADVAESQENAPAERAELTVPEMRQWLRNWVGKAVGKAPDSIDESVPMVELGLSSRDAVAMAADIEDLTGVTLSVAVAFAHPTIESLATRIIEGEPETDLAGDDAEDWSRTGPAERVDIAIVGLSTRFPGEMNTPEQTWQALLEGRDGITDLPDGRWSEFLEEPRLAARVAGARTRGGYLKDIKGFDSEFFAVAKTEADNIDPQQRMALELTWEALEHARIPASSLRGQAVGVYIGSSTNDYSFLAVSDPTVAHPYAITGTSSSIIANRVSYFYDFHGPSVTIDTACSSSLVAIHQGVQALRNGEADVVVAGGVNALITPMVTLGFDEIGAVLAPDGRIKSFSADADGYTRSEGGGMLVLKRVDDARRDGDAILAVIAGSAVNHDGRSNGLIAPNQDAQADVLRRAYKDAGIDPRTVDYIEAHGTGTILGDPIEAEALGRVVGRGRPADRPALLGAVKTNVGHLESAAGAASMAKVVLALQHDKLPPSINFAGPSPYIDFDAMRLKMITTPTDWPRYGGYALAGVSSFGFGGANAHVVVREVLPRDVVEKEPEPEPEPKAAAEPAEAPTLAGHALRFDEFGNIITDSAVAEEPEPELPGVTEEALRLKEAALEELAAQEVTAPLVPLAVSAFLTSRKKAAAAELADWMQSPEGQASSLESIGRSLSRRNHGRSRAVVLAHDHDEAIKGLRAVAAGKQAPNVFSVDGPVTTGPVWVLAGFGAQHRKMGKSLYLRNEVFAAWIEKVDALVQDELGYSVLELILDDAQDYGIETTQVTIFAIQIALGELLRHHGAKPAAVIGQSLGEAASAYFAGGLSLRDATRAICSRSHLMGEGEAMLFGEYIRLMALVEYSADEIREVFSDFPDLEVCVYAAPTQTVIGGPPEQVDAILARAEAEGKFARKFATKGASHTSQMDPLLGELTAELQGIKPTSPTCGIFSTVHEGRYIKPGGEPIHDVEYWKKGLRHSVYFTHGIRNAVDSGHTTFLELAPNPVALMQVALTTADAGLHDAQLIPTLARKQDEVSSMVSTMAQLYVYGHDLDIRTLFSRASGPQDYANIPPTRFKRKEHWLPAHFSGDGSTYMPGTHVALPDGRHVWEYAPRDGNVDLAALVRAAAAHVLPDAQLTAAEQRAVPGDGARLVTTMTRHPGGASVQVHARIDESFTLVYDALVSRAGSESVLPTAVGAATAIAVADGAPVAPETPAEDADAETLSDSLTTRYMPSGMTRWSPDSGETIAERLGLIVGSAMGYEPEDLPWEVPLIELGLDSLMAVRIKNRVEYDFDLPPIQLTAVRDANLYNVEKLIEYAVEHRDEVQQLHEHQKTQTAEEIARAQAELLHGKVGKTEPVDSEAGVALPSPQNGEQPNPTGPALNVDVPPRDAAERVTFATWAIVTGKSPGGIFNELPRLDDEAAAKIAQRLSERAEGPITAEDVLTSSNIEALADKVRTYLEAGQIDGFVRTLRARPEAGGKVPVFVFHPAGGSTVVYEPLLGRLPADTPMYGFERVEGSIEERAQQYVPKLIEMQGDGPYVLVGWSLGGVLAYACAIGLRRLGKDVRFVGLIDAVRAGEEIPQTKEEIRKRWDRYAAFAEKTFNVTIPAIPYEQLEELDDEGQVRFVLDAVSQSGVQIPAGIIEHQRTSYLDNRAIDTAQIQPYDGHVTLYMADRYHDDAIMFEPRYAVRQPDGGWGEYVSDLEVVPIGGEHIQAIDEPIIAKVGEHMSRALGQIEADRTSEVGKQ
As to `CN(Cc1ccco1)C[C@H]1OC[C@@H]2CCN(Cc3cccs3)C[C@@H]21`, the Percent Effect was -7.96%.
As to `CC(C)=CCN1C[C@H]2CC[C@@H]1CN(C(=O)c1c[nH]c(=O)c(Cl)c1)C2`, the Percent Effect is -3.37%.
The same measure for `Cc1cc(C)nc(N2CC[C@@]3(O)CCN(S(=O)(=O)N(C)C)C[C@H]3C2)n1`: -22.2%; for `CCc1cnc(N2CC[C@H]3[C@@H]2CCC(=O)N3CC2CCOCC2)nc1`: 88.2%; for `O=C1N(CC2CC2)CCC12CCN(c1ncccn1)CC2`: 2.59%.
The same measure for `Cc1cccc(-c2ccc(C(=O)NCC3CCOC3)c(=O)[nH]2)c1` (configuration not stated): -6.84%; for `COc1ccccc1CN1C(=O)O[C@@H]2CN(c3ccccn3)C[C@@H]21`: 4.73%.
The same measure for `Cc1cnc2c(C(=O)N3CCCC(OCc4ccccn4)C3)cnn2c1` (configuration not stated): 81.5%; for `Cc1cc(N2CCCC2c2cnccn2)ncn1` (configuration not stated): -32.2%; for `O=C(c1cnn2ccccc12)N1CCCC(OCc2ccccn2)C1` (configuration not stated): -9.11%.
With `CS(=O)(=O)N1CCCC1c1cccc(Cc2ccccc2F)n1` (configuration not stated), the Percent Effect amounted to 51.8%.
The same measure for `COCCC(=O)N1C[C@H]2CN(Cc3cccnc3)C(=O)[C@H]2C1`: -37.5%.
With `CN(CC(N)=O)C(=O)c1cc(Cl)c(Cl)n1C`, the Percent Effect is -6.47%.
The same measure for `O=S1(=O)C[C@@H]2[C@H](C1)N(Cc1ncc[nH]1)CCN2Cc1cccnc1`: -6.48%; for `CNC(=O)CN1CCO[C@H]2CN(C(=O)C3CC3)C[C@H]21`: -29%; for `COCCN1C(=O)CC[C@@H]2[C@@H]1CCN2Cc1c(C)noc1C`: 2.01%.
As to `CC(NC(=O)Nc1cccnc1N1CCCC1)c1nncn1C` (configuration not stated), the Percent Effect worked out at 56%.
The same measure for `Clc1ccc(-c2nnc([C@H]3CCN(C4CCCCC4)C3)o2)cc1`: -3.49%; for `CCc1noc(CN(CCC2CCCCC2)CC(N)=O)n1`: 6.76%; for `Nc1nccnc1CC1CCCN(Cc2ccnc3ccccc23)C1` (configuration not stated): 126%.
Turning to `Cn1cncc1-c1nnc([C@H]2CCN(Cc3cccnc3)C2)o1`, the Percent Effect is -26%.
The same measure for `COCCN1C[C@H]2CN(C(=O)c3ccc4c(c3)OCO4)CCN2C1=O`: 8.89%; for `CCOc1ccc(-c2ccc3c(c2)OCO3)cc1C(N)=O`: -15.1%; for `Cc1noc(C)c1CCC(=O)NCC1(O)CCCN(c2ccccn2)C1` (configuration not stated): 9.52%.
Consider `Cc1nnc([C@@H]2CC[C@@H]3[C@@H](CCN3Cc3ccccn3)O2)o1`, for which the Percent Effect was -21.9%.
The same measure for `CCN1C(=O)C[C@@H]2[C@@H]1CCN2S(=O)(=O)Cc1ccc(C)cc1`: 16.4%.
The same measure for `O=C(C1CCOCC1)N1C[C@H](OCc2cccnc2)[C@H]2COC[C@H]21`: -10.6%.
For `Cc1cc(CN2C[C@@H]3COC[C@H](C(=O)N4CCCCO4)[C@@H]3C2)oc1C`, the Percent Effect was -10.7%.
The same measure for `CN(C)C[C@H]1OC[C@@H]2CN(C(=O)NCc3cccnc3)CC[C@@H]21`: 1.8%.
The same measure for `Cc1cc(CN2C[C@@H]3COC[C@@H](C(=O)N4CCCCO4)[C@@H]3C2)oc1C`: -7.51%; for `COc1cnc(N2CC(N3CCOCC3)C2)nc1-c1ccnn1C`: 54.8%; for `N#Cc1c(N2CCCN(C3CCOCC3)CC2)nc2ccccn12`: 95.8%.
The same measure for `Cc1cnc(N2CC[C@H]3[C@@H]2CCC(=O)N3c2ccccc2)nc1`: -48.4%.
With `CC(=O)c1ccc(N2CCCC(CO)(CCOc3ccccc3)C2)nc1` (configuration not stated), the Percent Effect was 15.6%.
The same measure for `Cc1nc(CN2C(=O)CC[C@@H]3[C@H]2CCN3C(=O)C2CCOCC2)cs1`: -22.6%; for `CCOCC1CCCN(C(=O)NCc2ccc(-c3ccn[nH]3)cc2)C1` (configuration not stated): 56.4%; for `CN1CCS(=O)(=O)[C@@H]2CCN(C(=O)c3ccccc3)CC[C@@H]21`: -9.08%.
The same measure for `Cc1ccc(C(=O)N2C[C@H](OCc3cccnc3)[C@H]3COC[C@H]32)cn1`: -11.8%; for `Cc1noc([C@@H]2CC[C@@H]3[C@@H](CCN3S(=O)(=O)c3cccnc3)O2)n1`: 4.22%; for `CC(=O)N1CCCC1c1ccc(Br)cn1` (configuration not stated): 61.5%.
The same measure for `CCOc1cc(F)ccc1NS(=O)(=O)c1cc(C)c(C(=O)O)s1`: 4.81%; for `Cc1ccc(CN2C[C@@H]3[C@@H](C(=O)NCC(C)C)CCS(=O)(=O)[C@@H]3C2)cc1`: -36.5%; for `CN1CCN(C(=O)N2C[C@H]3CC[C@@H]2CN(Cc2ccccc2)C3)CC1`: 7.3%.
For `Cc1cnc(N2CCN(C)CC2)nc1-c1ccnn1C`, the Percent Effect was 4.24%.
With `O=C(Cc1ccccn1)N1CCC2(CC1)[C@H](O)C[C@@H]2O`, the Percent Effect was 7.55%.
For the compound `O=C([C@H]1C[C@H]2OCC[C@H]2N(Cc2ccccn2)C1)N1CCCCO1`, the Percent Effect was -14.6%.
The same measure for `CC1=N[C@@]2(CC[C@@H]3CN(CC(=O)N(C)C)C[C@@H]32)C(=O)N1CC(C)C`: -5.03%.
The same measure for `Cc1nn(C)cc1-c1ccnc(N(C)Cc2cnn(C)c2)n1`: -7.71%; for `CC(C)(C)C(=O)N1CCC(n2nc(-c3ccco3)ccc2=O)CC1`: 125%; for `CCS(=O)(=O)CCN1CCC(N(C)Cc2noc(C(C)C)n2)C1` (configuration not stated): -4.58%.
The same measure for `COCCN1CCCC2(CCN(c3ncnc(C)c3C)C2)C1=O` (configuration not stated): 6.43%.
With `CC(=O)N1CC[C@H]2OCC[C@@]2(C(=O)NCCc2ccccn2)C1`, the Percent Effect turned out to be -18.1%.
The same measure for `COc1cnc(N2CCN(C)CC2)nc1-c1ccnn1C`: 68%.
The same measure for `O=C(c1ccoc1)N1CC[C@@H]2O[C@@H](COCc3ccncc3)CC[C@@H]21`: -10.6%.
The same measure for `CC(C1CC1)N(C)C(=O)c1cnc(-c2ccc3c(c2)OCO3)s1` (configuration not stated): -13%; for `Cc1nc(CN(C)C(=O)NC(C)c2ccc3c(c2)OCCO3)cs1` (configuration not stated): 58%.
Consider `O=C([C@@H]1COC[C@H]2CN(CC3CCCC3)C[C@H]21)N1CCOCC1`, for which the Percent Effect was -31.7%.
